According to PubChem BioAssay AID602244 (Sanford-Burnham Center for Chemical Genomics, 2012):
Hit rate of the full screen: of about 360,000 compounds, about 1,300 (0.36%) were called active. The full list was thinned out, with actives kept by preference. Unmarked numbers belong to inactive results. Rule as the data show it: active = inhibition above about 34% (passing the limit was not always enough); inactive = the rest.

Target: C-X-C chemokine receptor type 6 (Homo sapiens) (UniProt O00574)
Test: CXCR6 receptor inhibitors, primary screen, cell-based, beta-arrestin, luminescence, CHO-K1 PathHunter, 1536-well (AID 602244);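 also: antagonist mode with CXCL16 agonist at 10 nM final; 0% = 10 nM CXCL16 with DMSO and 100% = unstimulated wells without agonist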
Conditions: at 20 µM, hits give high values

Sequence of C-X-C chemokine receptor type 6 (Homo sapiens) (O00574 whole entry, looked up): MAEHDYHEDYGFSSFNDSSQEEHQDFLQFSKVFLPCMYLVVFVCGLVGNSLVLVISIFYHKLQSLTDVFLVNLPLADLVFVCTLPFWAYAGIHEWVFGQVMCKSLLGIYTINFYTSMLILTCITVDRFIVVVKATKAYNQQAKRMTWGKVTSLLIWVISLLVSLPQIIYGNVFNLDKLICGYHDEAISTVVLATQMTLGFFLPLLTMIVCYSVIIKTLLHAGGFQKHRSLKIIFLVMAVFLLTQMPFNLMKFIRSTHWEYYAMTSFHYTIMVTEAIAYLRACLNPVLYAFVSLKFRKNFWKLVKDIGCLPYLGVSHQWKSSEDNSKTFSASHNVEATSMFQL

Row | Compound | inhibition
1 | O=[N+]([O-])/C=C/c1ccc2c(ccn2Cc2ccccc2)c1 | 73.1% (active)
2 | C/C(=N\NS(=O)(=O)c1ccc(Cl)cc1)c1ccc(NC(=O)c2ccco2)cc1 | 0.1%
3 | CCCNC(=O)C1(C)CCCN(C(=O)c2oc3ccccc3c2C)C1 (stereo not given) | 6.5%
4 | CCN(CC)CCn1c(/N=C/c2cc(Br)ccc2O)nc2ccccc21 | 0.9%
5 | CCOC(=O)N1CCC(N2Cc3cccc(C(=O)Nc4ccc(S(=O)(=O)N(CC)CC)cc4)c3C2=O)CC1 | -2.9%
6 | O=C1C(Cl)=C(Oc2ccccc2)C(=O)c2ccccc21 | 104% (active)
7 | COc1ccc(NC(=O)C2Cc3c(-c4ccc5c(c4)OCO5)ccnc3O2)cn1 (stereo not given) | -3.9%
8 | O=C(Cn1ncc2c3ccccc3n(Cc3ccccc3)c2c1=O)NCCCN1CCOCC1 | 8.7%
9 | COc1ccc(C(O)c2nc(-c3ccc(OC)nc3)cs2)cc1 (stereo not given) | -1.3%
10 | Cc1ccc(/C=N/NC(=O)CSc2nc3ccccc3o2)cc1 | -6.5%
11 | Nc1ccccc1SC(C[N+](=O)[O-])c1ccccc1 (stereo not given) | 43.8% (active)
12 | CC(C)OC(=O)CN1C(=O)C(=O)c2ccccc21 | 68% (active)
13 | CC(C)N1C(=O)C2C(C(=O)NC3CCCCC3)C3C=CC2(O3)C1C(=O)NC1CCCC1 (stereo not given) | -4.9%
14 | COc1ccc(-c2csc(Cc3nc(O)cs3)n2)cc1 | 66.9% (active)
15 | CN(CCc1ccccc1)C(=O)c1cccc(NC(=O)Cc2ccc([N+](=O)[O-])cc2)c1 | -6.9%
16 | Cc1oc2cc([N+](=O)[O-])c(O)c([N+](=O)[O-])c2c1C(=O)c1ccc(Br)cc1 | 25.7%
17 | Nc1nnc(C2CCCC2)s1 | -3.7%
18 | C/C(=N\NC(=O)Cc1ccc(Cl)cc1)c1ccccn1 | 88.7% (active)
19 | COc1cccc(CN(C)CC2CCCN(CCc3ccc(Cl)cc3)C2)c1OC (stereo not given) | 3.7%
20 | O=C(Nc1ccccc1C(=O)N1CCCCCC1)c1ccccc1Cl | 10.2%
21 | COc1ccc(CN2CCNC(=O)C2CC(=O)NCc2cn[nH]c2-c2ccccc2)c(F)c1 (stereo not given) | -0.4%
22 | CCc1ccccc1N(CC(=O)N1CCN(c2ccccc2F)CC1)S(C)(=O)=O | 1.2%
23 | CC1(C)OC(=O)C2=C(C[C@@H](C3CCCCC3)O[C@@H]2c2ccc(Cl)cc2)O1 | 8.1%
24 | CCN(CC)P(=O)(/C(Cl)=C\Nc1c(C)n(C)n(-c2ccccc2)c1=O)N(CC)CC | 9.1%
25 | CCc1nn(-c2cc(Oc3cccc4ccccc34)nc(-c3ccccc3)n2)c(N)c1C#N | 0.4%
26 | COc1ccccc1-c1cc(NC(C)=O)c2ncc(-c3ccc(F)cc3)n2c1 | 8.7%
27 | Cc1ccc(S(=O)(=O)CCC(=O)OCC(=O)N(C)Cc2ccccc2)cc1 | 0.4%
28 | O=C(NCCc1ccccc1)C1CCC(Cn2c(=O)c3ccccc3n(Cc3cccnc3)c2=O)CC1 (stereo not given) | -5.3%

Row | Compound | inhibition
29 | CCCCN(C)CCNC(=O)CSCc1ccc(C)cc1 | 2.3%
30 | NC(=O)c1ccc(N2CCCC2)nc1 | 1%
31 | CC(=O)N/C(=C\c1ccc(F)cc1)C(=O)NC(Cc1ccccc1)C(=O)O (stereo not given) | 1.6%
32 | CC(=O)Nc1nc(C)c(Cc2ccccc2)c(=O)[nH]1 | 4.4%
33 | COCCN(C(=S)Nc1cccc(Cl)c1C)C(C)c1ccco1 (stereo not given) | 3.3%
34 | CC(=O)N1Cc2ccccc2CC1C(=O)O (stereo not given) | 8%
35 | COc1cc(SC#N)ccc1N=Cc1c(C)[nH]n(-c2ccc(C)cc2)c1=O | -2%
36 | CCc1noc(C)c1C(=O)N1CCCSC1=Nc1ccccc1OC | -1.3%
37 | Cc1cccc(CS(=O)(=O)c2ncc(Cl)c(C(=O)Nc3ccc(F)cc3)n2)c1 | 57% (active)
38 | CCCNC(=O)c1cc(C2CCCN(C(=O)c3ccc4c(c3)CCO4)C2)on1 (stereo not given) | -0.8%
39 | CC1(C(=O)NCCc2c[nH]c3ccccc23)C=CC2(CCCCC2)N1C(=O)c1ccccc1 (stereo not given) | -1.9%
40 | OCCC1CN(Cc2cccc(OC3CCCC3)c2)CCN1Cc1ccsc1 (stereo not given) | 4.2%
41 | O=C(CNC(=O)c1cccnc1)N/N=C/c1cc(Br)c(O)c(Br)c1 | 1.1%
42 | CCCCn1c(N)c(N(CC(C)C)C(=O)c2cccc(S(=O)(=O)N3CCN(C(C)=O)CC3)c2)c(=O)[nH]c1=O | 1.2%
43 | Cc1cc(C(=O)NCCCc2ccccc2)no1 | 48.5% (active)
44 | COc1cccc2sc(N(CCCN(C)C)C(=O)CCS(=O)(=O)c3ccccc3)nc12 | 44.2% (active)
45 | C=CCC1(C#N)C(=S)NC(C)=C(C(=O)OCC)C1c1ccccc1 (stereo not given) | -3.2%
46 | CC(C)c1c(O)nc(SCCOc2ccc(Cl)cc2)[nH]c1=O | 7.1%
47 | CCN(CC)C(=O)CC1(c2ccccc2OC)CCOC(C(C)C)C1 (stereo not given) | 6.3%
48 | CC(Oc1cccc(Cl)c1)C(=O)Nc1ccc(S(=O)(=O)Nc2ncccn2)cc1 (stereo not given) | -1.1%
49 | COc1ccc(C2NC(=O)C(=O)/C2=C(\O)c2ccc(Cl)cc2)cc1OC (stereo not given) | 0.4%
50 | CC[C@@H]1Cc2cc(O)ccc2C2=C1c1ccc(O)cc1C[C@H]2CC | -3.2%
51 | CCN(CC)CCn1c(N)c(S(=O)(=O)c2ccccc2)c2nc3ccccc3nc21 | 45.9% (active)
52 | O=S(N1CCCCCC1)C12CC3CC(CC(C3)C1)C2 (stereo not given) | -6.4%
53 | CS(=O)(=O)c1ccc(Cl)c(NC(=O)COC(=O)c2cccc(S(=O)(=O)N3CCCC3)c2)c1 | 8.6%
54 | Cc1ccc(C(=O)CNc2ccc(F)cc2)cc1 | 46.4% (active)
55 | Cc1ccc(NC(=O)CCC(=O)c2ccc(Br)cc2)cc1 | -2.1%
